From PubChem BioAssay
An excerpt weighted towards active compounds, which were near 9.4% of everything screened.
SARS PLpro yeast: inhibitors of SARS-CoV papain-like protease in yeast; S. cerevisiae expressing SARS-CoV PLpro, growth rescue; Potency, µM (series often up to 32.9 µM), for inactives: top-dose activity, positive = growth rescue, hits mostly activators; 330,000 tested, 0.19% active; AID 485353; calls by dose curve; also: 0% is about no effect; nearly all actives have a fitted effect of over 55% in size
Pf growth 96h: P. falciparum growth inhibition at 96 hour, primary screen for plastid delayed-death inhibitors | P. falciparum luciferase reporter growth, 96 h | Potency, µM (highest dose often 28.7 µM), inactives show top-dose activity change, negative = inhibition, most hits filed as inhibitors | 320,000 tested, 6.9% active | AID 504834; also: % is scaled to controls: 0 for no effect and ±100 for the full control effect
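Infected RBCs, 2% Hct / 0.05% parasitemia final; luciferase-reporter P. falciparum; cpd 96 h, 37 C, 5% CO2; luciferase detection reagent; luminescence.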
AMA1-RON2 inh: AMA1-RON2 (P. falciparum) interaction inhibition; 360,000 tested, 0.2% active; Potency, µM (titrated, usually from 58.2 µM), for the others: at the highest dose activity change, negative = inhibition, most hits filed as inhibitors; AlphaScreen AMA1-biotinylated RON2 peptide binding;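 also: 0% = vehicle wells and -100% = peptide control; nearly all actives have a fitted effect of over 45% in size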
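AMA1 (3D7) with his tag at 25 nM final met compounds first, then biotinylated RON2 peptide at 25 nM; detection used donor plus acceptor beads, 10 µg/mL apiece, read by AlphaScreen after 30 min at room temperature.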
Pf growth 48h: P. falciparum growth inhibition at 48 hours (one generation); Potency, µM (top dose mostly 28.7 µM), for the others: at the top dose activity change, negative = inhibition, hits mostly inhibitors; P. falciparum luciferase growth in erythrocytes, 48 h; AID 504832; 310,000 tested, 5.9% active; also: % is scaled to controls: 0 for no effect and ±100 for the full control effect
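Erythrocytes infected with P. falciparum carrying an integrated firefly luciferase reporter (2% hematocrit, 0.1% parasitemia final) were exposed to compounds in RPMI 1640 with 0.5% Albumax at 37 C, 5% CO2. Growth inhibition was scored as reduced luminescence.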
* marks the source's active call; other numbers are inactive results; i = inactive; ? = inconclusive; . = not tested or not shown; [ ] = another dose, or the depositor's remark. Unless noted, calls follow the shape of the dose curve; as a rule, active = well fitted curve in the direction sought with a large enough effect; inconclusive = small, poorly fitted or top-dose-only effect, or another doubt; inactive = no such curve, though single readings can be large; an effect the other way counts as inactive or inconclusive. Potency is read from the fitted curve at half-maximal effect.

SMILES	SARS PLpro yeast	Pf growth 96h	AMA1-RON2 inh	Pf growth 48h
CCN(CC)S(=O)(=O)c1ccc2nc(NC(=O)c3ccco3)sc2c1	-1%	-2%	10%	41%
O=C(c1[nH]c(C(F)(F)F)nc1-c1ccccc1)N1CCC(C(O)(c2ccccc2)c2ccccc2)CC1	.	.	0%	.
Cc1ncsc1C(=O)N1N=C2/C(=C/c3ccccc3)CCCC2C1c1ccccc1 (stereo not drawn)	-12%	?	9%	?
CCN1CCN(c2ccc(S(=O)(=O)N3CCCCC3)cc2NC(=O)/C=C/c2ccc(OC)c(OC)c2)CC1	8%	6.6µM*	-9%	6.6µM*
COc1ccc(NS(=O)(=O)c2csc(C(N)=O)c2)cc1	-2%	?	12%	7.4µM*
COCC(=O)N1CCC(Oc2ccc(C(=O)NC3Cc4ccccc4C3)cc2)CC1	?	10µM*	7%	18%
CCN(CC)S(=O)(=O)c1ccc2c(c1)nc(SCC(=O)N1CCCCCC1)n2-c1ccc(OC)cc1	3%	.	-9%	13µM*
COc1ccc(C(CNC(=O)C(C)c2ccc3cc(OC)ccc3c2)N(C)C)cc1 (stereo not drawn)	-2%	?	-5%	?
CN(CCCN1c2ccccc2CCc2ccccc21)CC(=O)c1ccc(Cl)cc1	.	15µM*	.	-99%
O=C(CCCC(=O)N(CC(=O)NC1CCCC1)c1ccc(F)c(Cl)c1)Nc1ccccn1	0%	3%	7%	-4%
CCOC(=O)/C=C(\C)N1N=C(c2ccccc2)CC1c1ccccc1 (stereo not drawn)	-5%	18%	31%	112%
O=C(Nc1cccc(NC(=O)C2CCCO2)c1)c1ccco1 (stereo not drawn)	-1%	41%	8%	40%
CCCN(CCC)CCCNC(=O)c1cn(CCOC)c(=O)c2c1c1ccccc1n2C	2%	68%	5%	22%
COC(=O)C1=C(c2ccc(F)cc2OCc2ccccc2)C[C@@H]2CC[C@H]1N2C(=O)NCc1cccc(C(F)(F)F)c1	-1%	?	2%	4.7µM*
COc1cc2c(cc1OC)C1O[C@](CCCCN3C(=O)c4ccccc4C3=O)(C2)OC2=C1C(=O)c1ccccc1C2=O	1%[6.58 µM]	0.34µM*	.	?
COc1cc(NS(=O)(=O)c2csc(C(N)=O)c2)cc(OC)c1	3%	33%	0%	-10%
C/C(=N\NC(=O)c1c[nH]c2ccccc12)c1ccc(C)o1	-11%	0.93µM*	59%	.
CCOC(=O)c1ccccc1NC(=O)CSc1ccccc1	4%	-2%	41%	?
COc1cccc(C(=O)Nc2nnc(Cc3ccc(OC)c(OC)c3)s2)c1	1%	0%	-1%	12µM*
Cc1ccccc1Nc1nc(N)nc(COC(=O)c2ccc(O)cc2)n1	-24%	2.6µM*	10%	?
FC(F)(F)c1nnc(-c2ccccc2)nc1Sc1ccccc1	2%	13µM*	13%	?
Cc1ccc(-n2nnnc2SCC(=O)NCC2(N3CCOCC3)CCCCC2)c(C)c1	-4%	?	13%	13µM*
COc1ccc(S(=O)(=O)N2CCCCC2)cc1NC(=O)C1CSC2(C)CCC(=O)N12 (stereo not drawn)	3%	10%	10%	?
CCOC(=O)CCn1nnc(N)n1	2%	10µM*	4%	4%
Cn1c(N)c(C(=O)COC(=O)c2ccc(Cl)c(S(=O)(=O)N3CCCC3)c2)c(=O)n(C)c1=O	0%	?	-1%	8.3µM*
SMILES	SARS PLpro yeast	Pf growth 96h	AMA1-RON2 inh	Pf growth 48h
Cc1cccc(NC(=O)CSc2nc3ccccc3nc2N2CCCCC2)c1	-5%	?	30%	13µM*
COC(=O)c1ccc(C23CC4(C2)[C@H](CN(C)[C@@H]4c2ccccc2)C3c2ccccc2)cc1 (stereo partly drawn)	2%	?	?	?
N#CCn1c(C2CCCCC2)nc2ccccc2c1=O	-11%	29%	0%	.
COc1ccccc1N1C(=O)c2ccccc2NC1c1ccncc1 (stereo not drawn)	1%	?	2%	2%
O=C(Nc1cccc(Cl)c1)Nc1nnc(-c2ccncc2)s1	7%	5.2µM*	21%	12µM*
O=C(Nc1nc(-c2ccc(Cl)s2)cs1)c1ccccc1	-8%	9.3µM*	-18%	.
Cc1cccc(N2CCN(C(=O)CCS(=O)(=O)c3ccc4c(c3)oc(=O)n4C)CC2)c1C	1%	9.3µM*	9%	13µM*
COc1cc(OC)c(OC)cc1CNC(=O)c1ccc(S(=O)(=O)N2CC(C)OC(C)C2)cc1 (stereo not drawn)	4%	10µM*	-5%	?
COc1cc(NC(=O)CCS(=O)(=O)c2ccc3c(c2)oc(=O)n3C)cc(OC)c1OC	-1%	2.3µM*	-11%	-29%
C=CCNC(=O)c1n[nH]c2c1CC(C(C)(C)CC)CC2 (stereo not drawn)	-6%	?	-1%	?
COc1cc(CNc2ccccc2)c([N+](=O)[O-])cc1OC	-2%	i	?	13µM*
COc1ccc(C(=O)c2ccc(CC(=O)O)s2)cc1	-1%	?	-2%	6.6µM*
[O-]/[N+](=C/c1ccccc1)c1ccccc1	-3%	?	14%	46%
O=C(Cn1c(=S)[nH]c2ncccc2c1=O)NCCc1ccccc1	0%	7%	.	20%
O=C(CCN1C(=O)C2CC=C(Cl)CC2C1=O)Nc1ccccc1O (stereo not drawn)	-1%	1µM*	-7%	-6%
CN(Cc1ccccc1)C(=O)COC(=O)COc1ccc(C#N)cc1	7%	6%	-8%	131%
Cc1cccc(N2C(=O)C(Oc3ccc(Cl)cc3Cl)C2C(=O)O)c1C (stereo not drawn)	7%	10µM*	5%	9%
Cc1ccc(NC(=O)c2cc(-c3cc(Cl)ccc3O)n[nH]2)cc1C	0%	1.7µM*	59%	1.9µM*
Cc1cc(C)nc(NS(=O)(=O)c2ccc(NC(=O)Cn3c(=O)oc4ccccc43)cc2)n1	-2%	6.6µM*	-3%	.
COc1ccc(C2=CC(c3cc(OC)c(OC)c(OC)c3)NC(=S)N2)cc1 (stereo not drawn)	-5%	.	54%	?
COc1ccc(/C=N/NC(=S)Nc2ccccc2)cc1	1%	193%	3%	?
Cc1ccc(O)c(-c2cc(C(=O)NCc3ccncc3)[nH]n2)c1	-2%	4.1µM*	56%	2.9µM*
COc1ccc(NS(=O)(=O)c2cc(NC(=O)c3cnc(C)cn3)ccc2N2CCCCC2)cc1	-5%	?	-7%	12µM*
CCOC(=O)c1csc(N/N=C2\CCCc3ccccc32)n1	-3%	?	34%	.
O=C(Oc1ccc2cccc(OC(=O)N3CCOCC3)c2c1)N1CCOCC1	1%	?	9%	.
COc1ccc(-c2nc(CS(=O)CC(=O)NC3CCCC(C)C3C)c(C)o2)cc1OC (stereo not drawn)	13%	12µM*	-5%	-14%
COC(=O)C1=NN(C(=O)c2ccc(Br)cc2)C(O)(C(C)(C)C)C1 (stereo not drawn)	-2%	16%[5.75 µM]	27%	6%[5.75 µM]
O=c1[nH]cc(F)c(=O)[nH]1	-59%	4.7µM*	12%	6.6µM*
